Screening data as filed in PubChem.
ERp5 block – blocks human ERp5 reductase activity on insulin | Q15084 | ERp5 insulin aggregation, absorbance 650 nm, 90 min | inhibition, % at 9.99 µM | 350,000 tested, 0.05% active;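 active = mean replicate inhibition above about 25%, with every replicate also reaching it, limit read from the data, passing the limit was not always enough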
ERAP1 HTS inh – ERAP1 (human) enzyme inhibition; Q9NZ08; recombinant ERAP1, Leu-AMC fluorescence, 60 min; inhibition, % at 10.7 µM; 340,000 tested, 0.15% active;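 active = mean replicate inhibition of at least 30%, or all replicates individually reaching that 30% level; inactive = mean below 30% and not every replicate reaching it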;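 note: 0% = neutral control wells and 100% = L-leucinethiol positive control wells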
Target sequence (Q9NZ08 whole entry, looked up): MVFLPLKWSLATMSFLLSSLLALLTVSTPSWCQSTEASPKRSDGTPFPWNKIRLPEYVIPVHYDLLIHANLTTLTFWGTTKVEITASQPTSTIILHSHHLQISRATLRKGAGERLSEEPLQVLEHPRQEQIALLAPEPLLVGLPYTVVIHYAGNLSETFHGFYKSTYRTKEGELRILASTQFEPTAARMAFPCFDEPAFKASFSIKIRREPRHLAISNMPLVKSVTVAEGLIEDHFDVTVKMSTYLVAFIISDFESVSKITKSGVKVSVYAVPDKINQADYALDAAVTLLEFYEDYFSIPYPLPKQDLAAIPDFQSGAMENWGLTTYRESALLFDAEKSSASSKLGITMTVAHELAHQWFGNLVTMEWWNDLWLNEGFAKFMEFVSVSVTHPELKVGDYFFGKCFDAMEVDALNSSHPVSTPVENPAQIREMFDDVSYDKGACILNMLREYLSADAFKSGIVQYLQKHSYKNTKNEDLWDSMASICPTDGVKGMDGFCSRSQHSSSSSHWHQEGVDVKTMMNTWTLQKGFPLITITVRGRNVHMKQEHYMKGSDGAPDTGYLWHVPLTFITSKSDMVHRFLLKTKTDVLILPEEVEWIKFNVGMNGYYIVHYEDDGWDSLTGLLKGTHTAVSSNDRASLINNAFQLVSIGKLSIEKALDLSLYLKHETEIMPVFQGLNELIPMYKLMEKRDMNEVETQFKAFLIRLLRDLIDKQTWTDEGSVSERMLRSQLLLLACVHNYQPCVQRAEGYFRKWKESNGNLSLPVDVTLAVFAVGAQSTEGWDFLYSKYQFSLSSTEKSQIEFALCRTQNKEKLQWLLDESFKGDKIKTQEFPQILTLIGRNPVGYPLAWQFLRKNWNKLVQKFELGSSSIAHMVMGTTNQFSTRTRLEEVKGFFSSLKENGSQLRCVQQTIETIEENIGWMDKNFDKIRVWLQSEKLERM
PDI inh – blocks human protein disulfide isomerase activity | 350,000 tested, 0.052% active | PDI insulin aggregation turbidity, A650, 90 min | P07237 | inhibition, % at 10 µM;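 active = mean inhibition across replicates of 30% or more, whatever share of single replicates reach that level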
MLL AF4-AF9 inh – inhibitors of human MLL-AF4/AF9 interaction; AID 651704; P42568; AlphaScreen, biotin-AF4 peptide binding to FLAG-AF9; 350,000 tested, 0.47% active; inhibition, % at 10 µM;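 active = every replicate reaching a set inhibition limit, whatever the replicate mean, cut at about 25% in these data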;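 note: 0% = plate neutral control median and 100% = total signal loss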
DENV2 CPE – inhibitors of DENV2 cytopathic effect. DENV2-infected cells, cytopathic effect rescue, plate reader. CPE inhibition, % at 9.99 µM. 350,000 tested, 1.7% active; in the data active = CPE inhibition above about 20%, passing the limit was not always enough; tested in BHK-21 cells;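 note: 0% = median of neutral control wells and 100% = median of positive control wells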
* marks the source's active call; other numbers are inactive results; ? = inconclusive; · = no result given; ! = a repeat was not active. Sampled rows, rich in hits. Any-hit rate of the full collection: about 1.8%.

SMILES	ERp5 block	ERAP1 HTS inh	PDI inh	MLL AF4-AF9 inh	DENV2 CPE
Cc1ccc(S(=O)(=O)N2CCN(C(=O)CCc3nc4ccccc4c(=O)[nH]3)CC2)c(C)c1	26*	-2	-4	0	?
COc1ccc(C2CC(=O)c3c(O)cc(O)cc3O2)cc1O (stereo unspecified)	3	-1	·	1	23*
C[C@H](CO)N1C[C@H](C)[C@@H](CN(C)S(C)(=O)=O)Oc2ccc(NC(=O)Nc3ccccc3)cc2C1=O	-1	-3	-4	-2	88*!
COCC#Cc1ccc([C@@H]2[C@H]3CN(S(=O)(=O)c4ccccc4F)CCCCN3[C@H]2CO)cc1	2	-1	·	-3	33*
CO[C@H]1CN(C)C(=O)c2cc(NC(=O)Nc3ccc(F)cc3)ccc2OC[C@H](C)NC[C@@H]1C	-1	-2	·	-9	5
CN1CCN(CC(O)COc2ccc(S(=O)(=O)N3CCOCC3)cc2)CC1 (stereo unspecified)	-4	1	-2	1	46*
CO[C@H]1CN(C)C(=O)c2ccc(NC(=O)Cc3ccccc3)cc2OC[C@H](C)N(C(=O)c2ccccc2F)C[C@H]1C	0	·	·	1	4
Cc1ccc(-c2ccc([C@H]3[C@@H](CO)N4C(=O)CN(C(=O)c5ccncc5)C[C@H]34)cc2)cc1	2	0	·	1	1
COc1ccc(S(=O)(=O)N[C@@H]2C=C[C@@H](CC(=O)NCCc3ccccc3)O[C@@H]2CO)cc1	2	-1	·	1	39*
C/C=C/c1ccc([C@H]2[C@@H](CO)N(Cc3ccccn3)[C@@H]2CNC(C)=O)cc1	2	0	·	0	-10
Cc1ccccc1S(=O)(=O)N1CC[C@@H]2[C@H]1c1cc(-c3cccc(F)c3)ccc1N(C)[C@H]2CO	·	·	·	·	22*
COc1cccc(-c2ccc([C@@H]3[C@H]4CN(CC5CC5)CCCCN4[C@H]3CO)cc2)c1	6	1	·	-1	58*
COc1ccc(/C=C2\C(=O)NC(=O)c3ccccc32)cc1OC	-17	12	5	0	-6
COc1ccccc1CN1CCCC(N2CCN(c3ccccc3OC)CC2)C1 (stereo unspecified)	0	1	3	9	29*
CC(C)NC(=O)N1C[C@H]2[C@@H](c3ccccc31)[C@@H](CO)N2C(=O)c1ccccc1	5	1	·	0	10
CCN(C[C@H]1N[C@H](CO)[C@@H]1c1ccc(-c2ccc(F)cc2)cc1)C(=O)COC	5	5	·	2	45*
CNC(=O)/C(C#N)=C\c1ccc(CNS(=O)(=O)c2ccccc2)o1	·	·	-1	·	·
COc1cc(OC)cc(C(=O)Nc2ccc3nc4n(c(=O)c3c2)CCCC4)c1	-3	2	7	0	119*
COCC(=O)N1CC2(C1)[C@H](c1ccccc1)[C@H](CO)N2C(=O)c1ccncc1	-4	-4	·	-3	4
CCCC(=O)N1CCC2(CC1)CN(C(=O)C1CCCC1)[C@@H](CO)c1[nH]c3cc(OC)ccc3c12	-6	3	·	0	-10
CN1c2ccc(Br)cc2[C@H]2[C@H](CCN2C(=O)c2cccc(F)c2)[C@@H]1CO	0	·	·	·	·
Cc1ccc(S(=O)(=O)N(C)C[C@H]2OCCCC[C@H](C)Oc3ccc(NC(=O)Nc4ccc(C(F)(F)F)cc4)cc3C(=O)N([C@H](C)CO)C[C@H]2C)cc1	-10	4	·	-1	-4
CSc1ccccc1OCc1cc(C(=O)N2CCc3[nH]cnc3C2c2ccccn2)no1 (stereo unspecified)	-2	0	2	20	50*
Clc1ccc(OCCn2ccnc2)c(Cl)c1	·	·	7	·	·
CCC(=O)N1CC2(CCN(Cc3ccc(Cl)cc3)CC2)c2c([nH]c3cc(OC)ccc23)[C@@H]1CO	·	·	·	26*	-9
COc1cccc(C#Cc2ccc3c(c2)[C@H]2[C@H](CCN2S(=O)(=O)c2cccc(OC)c2)[C@@H](CO)N3)c1	-10	-1	·	1	-5
CN1C(=O)c2cc(NC(=O)c3ccc(F)c(F)c3)ccc2OC[C@H]2O[C@@H](CC(=O)N[C@@H]3CCN(Cc4ccccc4)C3)CC[C@H]21	5	-1	·	10	?
COc1ccc(NC(=O)Nc2ccc3c(c2)OC[C@@H](C)NC[C@H](C)[C@H](OC)CN(C)C3=O)cc1	7	0	·	3	22*
COc1ccc(CN(C)C[C@@H]2Oc3ccc(NC(=O)C4CCCCC4)cc3C(=O)N([C@@H](C)CO)C[C@@H]2C)cc1	-1	·	·	-2	38*
Cc1cccc(S(=O)(=O)N[C@H]2CC[C@H](CCNC(=O)Nc3cc(F)ccc3F)O[C@H]2CO)c1	1	-3	·	3	17
